About 83,000 compounds went through this panel and 20% of them were active in at least one assay; those are over-represented in the sample as a whole.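 In brief: 96-well plates, 48 h treatment, single concentration, percent growth endpoint.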 A number with no mark means an inactive call. The source made the active and inactive calls. The calls were made as follows: active = growth percent below 10; inactive = the rest.

Results on 8 compounds are retold here after PubChem BioAssay (NCI).

Some test systems named below: NCI-H23 lung; NCI-H226 lung; NCI-H322M lung; HOP-62 NSCLC; NCI-H460 lung; 786-0 renal; DU-145 prostate; MDA-MB-231 breast; SF-268 CNS; SNB-19 CNS; UACC-62 melanoma; SK-MEL-28 melanoma; SN12C renal; UO-31 renal; OVCAR-5 ovarian; OVCAR-3 ovarian; NCI/ADR-RES ovarian; MDA-MB-435 melanoma; MCF7 breast; KM12 colon.
Common to all, as to assay: NCI-60 one-dose screen, 48 h (100 = growth as untreated, 0 = no growth, -100 = all killed)
Common to all, as to conditions: 10 µM unless noted

Consider `O=CC(Br)C(Br)c1ccccc1` (stereo not given), for which the growth was 104% in the assay on NCI-H23 lung; 97.7% in the assay on NCI-H226 lung; 103% in the assay on NCI-H322M lung; 107% in the assay with HOP-62 NSCLC; 102% in the assay with NCI-H460 lung; 106% in the assay with 786-0 renal. In addition, the growth in the assay on DU-145 prostate is 77%; with MDA-MB-231 breast it was 96.5%; with SF-268 CNS it was 95.7%; in the assay with SNB-19 CNS it was 96%; in the assay on UACC-62 melanoma, 87.4%; with SK-MEL-28 melanoma it was 93.7%. In addition, the growth with SN12C renal is 86.7%; in the assay on UO-31 renal, 74.1%; in the assay with OVCAR-5 ovarian, 98%; in the assay on OVCAR-3 ovarian, 33.3%; in the assay with NCI/ADR-RES ovarian it was 100%; in the assay with MDA-MB-435 melanoma, 99.3%. The growth is 44.1% in the assay on MCF7 breast and 96.1% with KM12 colon.

Regarding `O=S(=O)(c1ccc(Cl)cc1)C(Cl)(Cl)Cl`, the growth in the assay with NCI-H23 lung is 40.6%; with NCI-H226 lung, 60.8%; with NCI-H322M lung it was 75.2%; in the assay on HOP-62 NSCLC it was 78.5%; with NCI-H460 lung it was 80.4%; in the assay on 786-0 renal it was 51.8%. The growth with DU-145 prostate is 49.4%; with MDA-MB-231 breast, 42%; in the assay on SF-268 CNS, 45.5%; in the assay with SNB-19 CNS, 82.9%; in the assay on UACC-62 melanoma, 46.6%; with SK-MEL-28 melanoma, 38.5%. For the same compound, the growth in the assay with SN12C renal is 58.3%; with UO-31 renal it was 9.42% (active); in the assay on OVCAR-5 ovarian it was 78.9%; in the assay on OVCAR-3 ovarian, -15.6% (active); in the assay with NCI/ADR-RES ovarian, 29%; in the assay on MDA-MB-435 melanoma it was -14.8% (active). Besides, the values for the growth with MCF7 breast and in the assay on KM12 colon were 23.8% and 23.4%, respectively.

`CC(C)CCC1(CCO)C(=O)NC(=S)NC1=O`: the growth with NCI-H23 lung was 110%; in the assay on NCI-H226 lung, 105%; in the assay with NCI-H322M lung, 105%; in the assay on HOP-62 NSCLC, 105%; in the assay with NCI-H460 lung, 109%; in the assay on 786-0 renal, 110%. Besides, the growth in the assay with DU-145 prostate was 107%; in the assay on MDA-MB-231 breast, 104%; with SF-268 CNS, 95.1%; in the assay on SNB-19 CNS, 105%; in the assay with UACC-62 melanoma, 97.3%; in the assay with SK-MEL-28 melanoma it was 116%. Moreover, the growth in the assay on SN12C renal was 100%; in the assay with UO-31 renal, 84.1%; with OVCAR-5 ovarian, 99.5%; in the assay with OVCAR-3 ovarian it was 108%; with NCI/ADR-RES ovarian, 114%; with MDA-MB-435 melanoma, 104%. Further, the growth in the assay on MCF7 breast is 109%; with KM12 colon it was 104%.

`Cc1ccc(C(=O)C2CN(C)CCC2(O)c2ccc(C)cc2)cc1` (stereo not given): the growth with NCI-H23 lung is 103%; with NCI-H226 lung, 113%; in the assay on NCI-H322M lung, 113%; in the assay on HOP-62 NSCLC, 140%; with NCI-H460 lung, 111%; in the assay with 786-0 renal, 113%. Moreover, the growth in the assay on DU-145 prostate was 117%; in the assay with MDA-MB-231 breast, 116%; in the assay on SF-268 CNS, 110%; in the assay on SNB-19 CNS, 118%; in the assay with UACC-62 melanoma, 117%; with SK-MEL-28 melanoma, 113%. The growth was 107% with SN12C renal; 99.6% in the assay with UO-31 renal; 122% in the assay on OVCAR-5 ovarian; 119% with OVCAR-3 ovarian; 103% in the assay with NCI/ADR-RES ovarian; 106% with MDA-MB-435 melanoma. The growth in the assay with MCF7 breast is 98.1%; in the assay with KM12 colon, 109%.

As for `S=P(NC1CCCCC1)(N1CC1)N1CC1`, the growth with NCI-H23 lung was 110%; in the assay with NCI-H226 lung, 113%; in the assay on NCI-H322M lung, 113%; in the assay with HOP-62 NSCLC it was 101%; in the assay on NCI-H460 lung it was 82.8%; in the assay on 786-0 renal, 101%. For the same compound, the growth in the assay with DU-145 prostate was 108%; in the assay on MDA-MB-231 breast, 104%; in the assay on SF-268 CNS it was 98.6%; with SNB-19 CNS, 113%; in the assay with UACC-62 melanoma, 91.4%; in the assay on SK-MEL-28 melanoma it was 122%. Moreover, the growth in the assay with SN12C renal is 98.1%; in the assay on UO-31 renal, 94.1%; in the assay on OVCAR-5 ovarian, 104%; with OVCAR-3 ovarian it was 112%; in the assay with NCI/ADR-RES ovarian, 111%; in the assay on MDA-MB-435 melanoma, 110%. For the same compound, the growth with MCF7 breast was 89%; in the assay with KM12 colon it was 110%.

For `S=P(N1CCCCCC1)(N1CC1)N1CC1`, the growth in the assay on NCI-H23 lung was 102%; in the assay with NCI-H226 lung, 106%; in the assay with NCI-H322M lung, 121%; in the assay on HOP-62 NSCLC, 94.8%; in the assay with NCI-H460 lung, 107%; in the assay with 786-0 renal it was 103%. The growth in the assay on DU-145 prostate was 112%; with MDA-MB-231 breast, 96.4%; with SF-268 CNS, 96.8%; with SNB-19 CNS, 101%; with UACC-62 melanoma, 98.3%; with SK-MEL-28 melanoma it was 116%. For the same compound, the growth in the assay on SN12C renal is 96.2%; in the assay on UO-31 renal it was 104%; with OVCAR-5 ovarian, 107%; in the assay on OVCAR-3 ovarian, 112%; in the assay with NCI/ADR-RES ovarian, 104%; in the assay on MDA-MB-435 melanoma it was 109%. The values for the growth in the assay with MCF7 breast and in the assay with KM12 colon were 94% and 105%, respectively.

Take `CC(=O)C1C(=O)N(C)C(=O)N(C)C1=O`: the growth in the assay on NCI-H23 lung is 121%; with NCI-H226 lung it was 95.4%; in the assay on NCI-H322M lung, 107%; in the assay with HOP-62 NSCLC, 98.6%; with NCI-H460 lung, 102%; in the assay with 786-0 renal it was 107%. The growth with DU-145 prostate is 111%; in the assay with MDA-MB-231 breast it was 117%; with SF-268 CNS, 113%; in the assay with SNB-19 CNS, 110%; in the assay with UACC-62 melanoma, 110%; in the assay with SK-MEL-28 melanoma, 106%. In addition, the growth with SN12C renal was 104%; with UO-31 renal, 96.1%; in the assay on OVCAR-5 ovarian, 99.7%; in the assay on OVCAR-3 ovarian it was 112%; in the assay on NCI/ADR-RES ovarian, 113%; in the assay on MDA-MB-435 melanoma it was 94.4%. The growth with MCF7 breast is 99.7%; with KM12 colon it was 107%.

Turning to `CCN(CC)c1ccc(C=C2C(=O)NC(=S)NC2=O)cc1`, the growth with NCI-H23 lung was 93.4%; in the assay with NCI-H226 lung, 85.5%; in the assay on NCI-H322M lung it was 104%; with HOP-62 NSCLC, 98.1%; in the assay on NCI-H460 lung it was 104%; with 786-0 renal, 96.7%. In addition, the growth in the assay with DU-145 prostate was 98.8%; in the assay on MDA-MB-231 breast, 93.7%; in the assay on SF-268 CNS, 80.1%; in the assay on SNB-19 CNS, 88.9%; with UACC-62 melanoma, 85.9%; in the assay with SK-MEL-28 melanoma it was 103%. Moreover, the growth in the assay with SN12C renal was 91.8%; with UO-31 renal, 76.1%; in the assay with OVCAR-5 ovarian, 95.1%; with OVCAR-3 ovarian it was 80.6%; in the assay with NCI/ADR-RES ovarian, 100%; in the assay with MDA-MB-435 melanoma, 98.1%. Besides, the growth with MCF7 breast was 60.3%; with KM12 colon, 96.8%.
